# Experimental data as given in the supplement of paper PMC6555819.
# Legend:
# Assay in all cases: PBM binding z-score (relative to random genomic background probes); higher = stronger binding; sequences stand for … in GC…GCGATTGACAGCGTAGAATGAAGG
# [1] = tested on: FXR:RXRa (NR concentration 270 nM, RXRa partner concentration 90 nM)
# Summary of the method: (§1)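 Scanned fluorescence from custom Agilent 4×180K protein-binding microarrays was regression-normalized. Binding z-scores use random background probes as reference. Ligand-free nuclear receptor dimers were incubated on the arrays for 1 h and detected with antibodies against each partner (one per run).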
# [2] = tested on: LXRa:RXRa (NR concentration 270 nM, RXRa partner concentration 90 nM)
# Summary of the method: as §1
# [3] = tested on: LXRa homodimer (NR concentration 270 nM)
# Summary of the method: as §1
# [4] = tested on: LXRb:RXRa (NR concentration 270 nM, RXRa partner concentration 90 nM)
# Summary of the method: as §1
# [5] = tested on: LXRb homodimer (NR concentration 270 nM)
# Summary of the method: as §1
# [6] = tested on: PPARa:RXRa (NR concentration 270 nM, RXRa partner concentration 90 nM)
# Summary of the method: as §1
# [7] = tested on: PPARg:RXRa (NR concentration 180 nM, RXRa partner concentration 90 nM)
# Summary of the method: as §1
# [8] = tested on: PPARg:RXRa 270nM:90nM, anti-RXR (NR concentration 270 nM, RXRa partner concentration 90 nM)
# Summary of the method: as §1
# [9] = tested on: PPARg:RXRa 30nM:10nM, anti-RXR (NR concentration 30 nM, RXRa partner concentration 10 nM)
# Summary of the method: as §1
# [10] = tested on: PPARg:RXRa 90nM:30nM, anti-RXR (NR concentration 90 nM, RXRa partner concentration 30 nM)
# Summary of the method: as §1
# [11] = tested on: PPARg:RXRa DBDmut IVT, anti-RXR (DBD mutation: RXRa K156A/R161A, NR concentration 270 nM, RXRa partner concentration 90 nM)
# Summary of the method: as §1
# [12] = tested on: PPARg:RXRa IVT, anti-PPARg (NR concentration 270 nM, RXRa partner concentration 90 nM)
# Summary of the method: as §1
# [13] = tested on: PPARg DBDmut:RXRa IVT, anti-PPARg (DBD mutation: PPARg1 K132A/R137A, NR concentration 270 nM, RXRa partner concentration 90 nM)
# Summary of the method: as §1
# [14] = tested on: PPARg DBDmut IVT, anti-PPARg (DBD mutation: PPARg1 K132A/R137A, NR concentration 270 nM)
# Summary of the method: as §1
# [15] = tested on: PPARg homodimer (NR concentration 180 nM)
# Summary of the method: as §1
# [16] = tested on: PXR:RXRa (NR concentration 270 nM, RXRa partner concentration 90 nM)
# Summary of the method: as §1
# [17] = tested on: PXR homodimer (NR concentration 270 nM)
# Summary of the method: as §1
# [18] = tested on: RARa homodimer (NR concentration 270 nM)
# Summary of the method: as §1
# [19] = tested on: RARb:RXRa (NR concentration 270 nM, RXRa partner concentration 90 nM)
# Summary of the method: as §1
# [20] = tested on: RARa:RXR (NR concentration 270 nM, RXRa partner concentration 90 nM)
# Summary of the method: as §1
sequence,measurement,setting,value
GCTAGTAGGTCAGTAAAAGGTCACACACCGGTCG,PBM binding z-score,[1],4.98
same,PBM binding z-score,[2],5.45
same,PBM binding z-score,[3],5.31
same,PBM binding z-score,[4],5.01
same,PBM binding z-score,[5],1.21
same,PBM binding z-score,[6],5.55
same,PBM binding z-score,[7],7.3
same,PBM binding z-score,[8],6.72
same,PBM binding z-score,[9],4.43
same,PBM binding z-score,[10],6.42
same,PBM binding z-score,[11],7.2
same,PBM binding z-score,[12],7.29
same,PBM binding z-score,[13],3.2
same,PBM binding z-score,[14],3.78
same,PBM binding z-score,[15],6.95
same,PBM binding z-score,[16],5.97
same,PBM binding z-score,[17],1.43
same,PBM binding z-score,[18],2.9
same,PBM binding z-score,[19],5.4
CGTCCAAGGTCATAGGAGGTCACTGAAGACAGAT,PBM binding z-score,[1],7.73
same,PBM binding z-score,[2],7.6
same,PBM binding z-score,[3],6.16
same,PBM binding z-score,[4],6.62
same,PBM binding z-score,[5],1.26
same,PBM binding z-score,[6],6.26
same,PBM binding z-score,[7],6.52
same,PBM binding z-score,[8],6.6
same,PBM binding z-score,[9],3.16
same,PBM binding z-score,[10],5.31
same,PBM binding z-score,[11],3.85
same,PBM binding z-score,[12],5.27
same,PBM binding z-score,[13],1.24
same,PBM binding z-score,[14],1.12
same,PBM binding z-score,[15],5.21
same,PBM binding z-score,[16],7.29
same,PBM binding z-score,[17],6.78
same,PBM binding z-score,[18],3.25
same,PBM binding z-score,[19],5.39
CGTCCAAGGTCATAAGAGGTCAGTGAAGACAGAT,PBM binding z-score,[1],7.91
same,PBM binding z-score,[2],7.9
same,PBM binding z-score,[3],5.88
same,PBM binding z-score,[4],7.04
same,PBM binding z-score,[5],2.11
same,PBM binding z-score,[6],5.7
same,PBM binding z-score,[7],5.38
same,PBM binding z-score,[8],5.99
same,PBM binding z-score,[9],2.54
same,PBM binding z-score,[10],4.85
same,PBM binding z-score,[11],3.48
same,PBM binding z-score,[12],4.2
same,PBM binding z-score,[13],2.03
same,PBM binding z-score,[14],-0.112
same,PBM binding z-score,[15],7.68
same,PBM binding z-score,[16],7.11
same,PBM binding z-score,[17],7.52
same,PBM binding z-score,[18],4
same,PBM binding z-score,[19],5.47
CCTTGCGGGTCACTGACAGGTTATAGCATTTGGA,PBM binding z-score,[1],4.69
same,PBM binding z-score,[2],3.74
same,PBM binding z-score,[3],0.0362
same,PBM binding z-score,[4],2.95
same,PBM binding z-score,[5],-0.459
same,PBM binding z-score,[6],5.05
same,PBM binding z-score,[7],5.18
same,PBM binding z-score,[8],4.76
same,PBM binding z-score,[9],1.63
same,PBM binding z-score,[10],3.47
same,PBM binding z-score,[11],4.94
same,PBM binding z-score,[12],5.29
same,PBM binding z-score,[13],-0.0944
same,PBM binding z-score,[14],-0.215
same,PBM binding z-score,[15],2
same,PBM binding z-score,[16],3.05
same,PBM binding z-score,[17],-0.0222
same,PBM binding z-score,[18],0.173
same,PBM binding z-score,[19],3.63
CACACTAGGTCAAGAGGTCAAAGTCCGCTTCCCG,PBM binding z-score,[1],7.5
same,PBM binding z-score,[2],6.61
same,PBM binding z-score,[3],7.43
same,PBM binding z-score,[4],5.8
same,PBM binding z-score,[5],2.67
same,PBM binding z-score,[6],6.33
same,PBM binding z-score,[7],9.41
same,PBM binding z-score,[8],7.85
same,PBM binding z-score,[9],7.67
same,PBM binding z-score,[10],8.14
same,PBM binding z-score,[11],7.22
same,PBM binding z-score,[12],7.67
same,PBM binding z-score,[13],2.76
same,PBM binding z-score,[14],1.84
same,PBM binding z-score,[15],7.46
same,PBM binding z-score,[16],6.33
same,PBM binding z-score,[17],3.75
same,PBM binding z-score,[18],3.81
same,PBM binding z-score,[19],5.28
GCTTACGGGTCAAAGGTTACAGCATGAATAGAAT,PBM binding z-score,[1],8.04
same,PBM binding z-score,[2],5.9
same,PBM binding z-score,[3],0.488
same,PBM binding z-score,[4],6.05
same,PBM binding z-score,[5],0.89
same,PBM binding z-score,[6],7.24
same,PBM binding z-score,[7],12
same,PBM binding z-score,[8],9.99
same,PBM binding z-score,[9],10
same,PBM binding z-score,[10],11.5
same,PBM binding z-score,[11],5.26
same,PBM binding z-score,[12],6.43
same,PBM binding z-score,[13],2.32
same,PBM binding z-score,[14],2.26
same,PBM binding z-score,[15],5.3
same,PBM binding z-score,[16],6.45
same,PBM binding z-score,[17],0.418
same,PBM binding z-score,[20],8.5
same,PBM binding z-score,[18],1.16
same,PBM binding z-score,[19],4.7
ATCTCTAGGTAAAGGTCAGTGAAAGATCGATAGA,PBM binding z-score,[1],3.48
same,PBM binding z-score,[2],3.55
same,PBM binding z-score,[3],1.74
same,PBM binding z-score,[4],3.42
same,PBM binding z-score,[5],1.54
same,PBM binding z-score,[6],4.32
same,PBM binding z-score,[7],6.77
same,PBM binding z-score,[8],6.29
same,PBM binding z-score,[9],4.39
same,PBM binding z-score,[10],6.41
same,PBM binding z-score,[11],3.45
same,PBM binding z-score,[12],4.2
same,PBM binding z-score,[13],1.29
same,PBM binding z-score,[14],1.49
same,PBM binding z-score,[15],3.73
same,PBM binding z-score,[16],3.35
same,PBM binding z-score,[17],1.1
same,PBM binding z-score,[18],2.88
same,PBM binding z-score,[19],4.53
